Results taken from PubChem BioAssay (NCATS).
“And” between values parts separate entries of the source, which are not always exact repeats. Equal values may be shown once. Results filed as inconclusive are left out. The source holds several records for some structures; these can differ, active in one and inactive in another. The source made the active and inactive calls. Unless noted, calls follow the shape of the dose curve; as a rule, active = well fitted curve in the direction sought with a large enough effect; inconclusive = small, poorly fitted or top-dose-only effect, or another doubt; inactive = no such curve, though single readings can be large; an effect the other way counts as inactive or inconclusive.

Experiments:
[1] = system: HeLa; experiment: Primary qHTS to identify gynecologic anti-cancer compounds using libraries of approved drugs and bioactive compounds (AID 1345084); settings: Gynecologic cancer cell panel viability, ATPlite luminescence, 48 h; series mostly up to 57.5 µM; also: nearly all actives have a fitted effect of over 55% in size; also: potency is read from the fitted curve at half-maximal effect
In short: (§1)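 Measured: luminescence after ATPlite addition (15 min, RT). Exposure: 48 h, 37 C, 5% CO2.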

[2] = system: OV90; experiment: as above; settings: Gynecologic cancer cell panel viability, ATPlite luminescence, 48 h; series mostly up to 57.5 µM
In short: as §1

[3] = system: PA-1; experiment: as above; settings: Gynecologic cancer cell panel viability, ATPlite luminescence, 48 h; series mostly up to 57.5 µM
In short: as §1

[4] = system: SKOV3; experiment: as above; settings: Gynecologic cancer cell panel viability, ATPlite luminescence, 48 h; series mostly up to 57.5 µM
In short: as §1

[5] = system: Tov-21-G; experiment: as above; settings: Gynecologic cancer cell panel viability, ATPlite luminescence, 48 h; series mostly up to 57.5 µM
In short: as §1

[6] = system: Tov112D; experiment: as above; settings: Gynecologic cancer cell panel viability, ATPlite luminescence, 48 h; series mostly up to 57.5 µM
In short: as §1

[7] = Drug repurposing screens with cells derived from glioblastoma tumor samples (AID 1345199); settings: GBM patient neurospheres viability, ATP luminescence, 48 h; also: nearly all actives have a fitted effect of over 40% in size; also: potency is read from the fitted curve at half-maximal effect; as to activity, negative = cell killing: % is scaled to controls: 0 for no effect and ±100 for the full control effect
In short: (§2)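 Four patient lines of CD133+ GBM neurospheres were screened at several concentrations; hits were retested in those lines plus three slower-growing GBM lines, using 48-hour treatment and ATP-based viability.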

[8] = system: astro; experiment: as above; settings: viability, ATP luminescence, 48 h; series mostly up to 45.9 µM
In short: as §2

[9] = system: Hek293T; experiment: Primary qHTS to identify gynecologic anti-cancer compounds using libraries of approved drugs and bioactive compounds (AID 1345084); settings: Gynecologic cancer cell panel viability, ATPlite luminescence, 48 h, control line for the selectivity index; series mostly up to 57.5 µM; also: nearly all actives have a fitted effect of over 55% in size; also: potency is read from the fitted curve at half-maximal effect
In short: as §1

[10] = qHTS assay to identify inhibitors of the type 1 interferon - major histocompatibility complex class I in skeletal muscle: Counter screen cell viability and HiBit confirmation (AID 1347412); settings: iHSKM muscle cells + IFN-b, HiBiT or CellTiter-Glo, 24 h; for activity change, negative = inhibition: at 45.9 µM (top of the series); also: potency is read from the fitted curve at half-maximal effect; as to activity change, negative = inhibition: % is scaled to controls: 0 for no effect and ±100 for the full control effect; as to all read-outs here: nearly all actives have a fitted effect of over 60% in size
In short: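 After 24 h with human IFN-beta (4 ng/ml) and compound titrations (top 46 uM final, 1:3, 12 points), HLA-B HiBit myoblasts were lysed for either Nano-Glo HiBiT luminescence or CellTiter Glo viability on paired plates.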

[11] = system: Es-2; experiment: Primary qHTS to identify gynecologic anti-cancer compounds using libraries of approved drugs and bioactive compounds (AID 1345084); settings: Gynecologic cancer cell panel viability, ATPlite luminescence, 48 h; series mostly up to 57.5 µM; also: nearly all actives have a fitted effect of over 55% in size; also: potency is read from the fitted curve at half-maximal effect
In short: as §1

[12] = system: JEG-3; experiment: as above; settings: Gynecologic cancer cell panel viability, ATPlite luminescence, 48 h; series mostly up to 57.5 µM
In short: as §1

[13] = target: Nuclear receptor subfamily 1 group I member 2 (Rattus norvegicus) (UniProt Q9R1A7); experiment: qHTS assay for small molecule activators of the rat pregnane X receptor (rPXR) signaling pathway (AID 651751; call rule not given here; also: 0% is about no effect); settings: rPXR reporter cells, luciferase (One-Glo), 24 h
[14] = qHTS assay for small molecule activators of the human pregnane X receptor (PXR) signaling pathway (AID 720659; call rule not given here; also: 0% is about no effect)
[15] = at 46.1 µM (top of the series), tumour line C
[16] = at 45.9 µM (top of the series), tumour line B
[17] = at 45.9 µM (top of the series), tumour line D
[18] = at 46 µM (top of the series), tumour line A

Nuclear receptor subfamily 1 group I member 2 (Rattus norvegicus), sequence (Q9R1A7 whole entry, looked up): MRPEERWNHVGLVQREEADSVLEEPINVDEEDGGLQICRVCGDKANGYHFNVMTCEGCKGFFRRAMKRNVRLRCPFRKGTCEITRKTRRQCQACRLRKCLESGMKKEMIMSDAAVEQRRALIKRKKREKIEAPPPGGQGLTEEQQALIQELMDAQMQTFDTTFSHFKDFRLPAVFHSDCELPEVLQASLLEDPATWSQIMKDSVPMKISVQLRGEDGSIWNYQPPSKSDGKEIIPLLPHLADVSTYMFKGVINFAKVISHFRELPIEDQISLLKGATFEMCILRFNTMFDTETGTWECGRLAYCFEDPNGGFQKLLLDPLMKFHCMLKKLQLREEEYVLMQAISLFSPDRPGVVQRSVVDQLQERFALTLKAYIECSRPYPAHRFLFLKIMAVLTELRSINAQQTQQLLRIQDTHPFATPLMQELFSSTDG

C[C@@H]1C[C@H]2[C@@H]3CCC4=CC(=O)C=C[C@]4(C)[C@@]3(Cl)[C@@H](O)C[C@]2(C)[C@@]1(OC(=O)c1ccco1)C(=O)CCl
inactive: Potency [1] | Potency [2] | Potency [3] | Potency [4] | Potency [5] | Potency [6] | activity, negative = cell killing ([7]; at 20 µM (top of the series), tumour line C) 13.7% | activity, negative = cell killing ([7]; at 21.2 µM (top of the series), tumour line B) -9.13% | activity, negative = cell killing ([7]; at 21.2 µM (top of the series), tumour line D) -9.21% | activity, negative = cell killing ([7]; at 21.3 µM (top of the series), tumour line A) -28.2% | Potency [8]

COc1cc(NCc2ccc3nc(N)nc(N)c3c2C)cc(OC)c1OC
active: Potency [9] 0.1 µM | Potency [3] 0.178 µM | Potency [6] 0.1 µM
inactive: Potency [4] | activity change, negative = inhibition ([10]; HiBiT) -7.08% | activity change, negative = inhibition ([10]; Viability) -0.467%

CNC(=O)c1cc(Oc2ccc(NC(=O)Nc3ccc(Cl)c(C(F)(F)F)c3)cc2)ccn1
inactive: Potency [11] | Potency [12] | Potency [2] | Potency [3] | Potency [5] | Potency [6] | activity change, negative = inhibition ([10]; Viability) -24%
active: Potency [8] 11.2 µM

N[C@@H](Cc1ccc(O)c(O)c1)C(=O)O
inactive: activity, negative = cell killing [7, 15] 28.9% | max response [13] -10% | outcome [14]
active: Potency ([7]; tumour line A) 12.6 µM

C[C@@H](NCCCc1cccc(C(F)(F)F)c1)c1cccc2ccccc12
inactive: Potency [12] | Potency [5] | Potency [6] | activity change, negative = inhibition ([10]; HiBiT) 14% | activity change, negative = inhibition ([10]; Viability) -23.6%
active: Potency [8] 22.4 µM

NC1(c2ccc(-c3nc4ccn5c(=O)[nH]nc5c4cc3-c3ccccc3)cc2)CCC1
inactive: Potency [11] | Potency [6]
active: Potency [9] 3.55 µM | Potency [2] 2 µM | Potency [3] 22.4 µM | Potency [4] 11.2 µM

COc1cc2nc(N3CCCN(C)CC3)nc(NC3CCN(Cc4ccccc4)CC3)c2cc1OC
active: Potency ([10]; Viability) 22.2 µM

CC(C)OC(=O)C(C(=O)OC(C)C)=C1SC=CS1
inactive: Potency [11] | Potency [9] | Potency [2] | Potency [3] | Potency [5] | Potency [6] | activity, negative = cell killing [7, 15] -18.3%
active: Potency [4] 25.1 µM | Potency ([7]; tumour line A) 11.2 µM

Oc1c(Cl)cc(Cl)c2cccnc12
active: Potency [11] 20 µM | Potency [3] 12.6 µM | Potency [5] 28.2 µM | Potency ([7]; tumour line A) 15.8 µM | Potency ([7]; tumour line B) 8.91 µM
inactive: activity, negative = cell killing [7, 15] -48.9% | activity change, negative = inhibition ([10]; HiBiT) -16.5% | activity change, negative = inhibition ([10]; Viability) -8.17%

CC(=O)[C@H]1CC[C@H]2[C@@H]3CCC4=CC(=O)CC[C@]4(C)[C@H]3CC[C@]12C
inactive: activity, negative = cell killing [7, 16] -26.3% | Potency [8]
active: Potency ([7]; tumour line D) 12.6 µM

CCCCCCNC(=O)n1cc(F)c(=O)[nH]c1=O
inactive: Potency [1] | Potency [9] | Potency [2] | Potency [6] | activity, negative = cell killing [7, 15] -20.6%

CC(=O)Oc1ccccc1C(=O)Nc1ncc([N+](=O)[O-])s1
inactive: Potency [12] | Potency [2] | Potency [5] | Potency [6] | activity change, negative = inhibition ([10]; Viability) -5.7%
active: Potency ([10]; HiBiT) 14 µM

COc1ccc2cc3[n+](cc2c1OC)CCc1cc2c(cc1-3)OCO2
inactive: Potency [5] | max response [13] 6.2% | outcome [14]
active: Potency [11] 15.8 µM | Potency [2] 5.62 µM | Potency [8] 6.31 µM

CC(C)(C)C(=O)OCOP(=O)(COCCn1cnc2c(N)ncnc21)OCOC(=O)C(C)(C)C
inactive: activity, negative = cell killing [7, 15] -7.63% | Potency [8]
active: Potency [11] 7.08 µM

CN(C)c1ccc(C(=C2C=CC(=[N+](C)C)C=C2)c2ccc(N(C)C)cc2)cc1
inactive: outcome [14]
active: Potency [11] 1.78 µM | Potency [12] 14.1 µM | Potency [3] 0.447 µM | Potency [4] 0.316 µM | Potency [5] 1.78 µM | Potency [6] 2 µM | Potency [8] 2.51 µM | Potency ([10]; HiBiT) 9.91 µM | Potency ([10]; Viability) 9.91 µM

Cc1ccnc2c1NC(=O)c1cccnc1N2C1CC1
inactive: Potency [11] | Potency [9] | Potency [12] | Potency [2] | Potency [3] | Potency [5] | Potency [6] | activity, negative = cell killing [7, 16] -8.19% | activity, negative = cell killing [7, 17] 4.3% | activity, negative = cell killing [7, 18] -21.5% | activity, negative = cell killing [7, 15] -3.33% | Potency [8] | max response [13] -6.61% | outcome [14]

CO[C@@]12[C@H](COC(N)=O)C3=C(C(=O)C(C)=C(N)C3=O)N1C[C@@H]1N[C@@H]12
inactive: activity, negative = cell killing [7, 16] -14.3% | activity, negative = cell killing [7, 17] -12.4% | activity, negative = cell killing [7, 18] -9.83% | activity, negative = cell killing [7, 15] -16.3% | Potency [8]
active: Potency [11] 4.47 µM | Potency [2] 17.8 µM | Potency [5] 14.1 µM | Potency [6] 0.794 µM

Nc1nc(F)nc2c1ncn2[C@@H]1O[C@H](CO)[C@@H](O)[C@@H]1O
inactive: Potency [9] | Potency [12] | Potency [2] | Potency [3] | Potency [4] | activity, negative = cell killing [7, 16] -27.2% | activity, negative = cell killing [7, 15] -19% and -29.8%
active: Potency [6] 17.8 µM | Potency ([7]; tumour line A) 10 µM | Potency ([7]; tumour line D) 20 µM

CCCCc1oc2ccc(NS(C)(=O)=O)cc2c1C(=O)c1ccc(OCCCN(CCCC)CCCC)cc1
inactive: Potency [1] | Potency [12] | activity change, negative = inhibition ([10]; HiBiT) -10.2%
